A short description of test [1]: S. cerevisiae growth inhibition in permissive medium (OD615), pilot counter-assay for S. cerevisiae lifespan shortening project, permissive growth control (AID 705;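 active = growth inhibition above 25% in both replicates, a cutoff set 3 SD above the mean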). The note with it: OD615, 24 h, at 10 µM, hits give high values.
A short description of test [2]: S. cerevisiae growth inhibition in restrictive medium, OD615, pilot screen, restrictive growth control, yeast lifespan reduction project (AID 706;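 active = growth inhibition above a set limit, 3 SD over mean compound inhibition, in both replicates, cut at about 43% in these data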;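 also: modified DeaD lifespan yeast strain shifted to restrictive glucose medium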). The note with it: OD615, 48 h, at 10 µM, hits give high values.
Test [3] in a line: doxorubicin toxicity protection in MRP-1 cells – H69AR cells, CellTiter-Glo, duplicate, MRP-1 activator project, pilot screen (AID 807).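 Also: compound pretreatment 18-22 h then 72 h combined with doxorubicin; 0% = doxorubicin alone and 100% = vehicle without doxorubicin.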 The note with it: H69AR viability with doxorubicin, CellTiter-Glo luminescence; at 10 µM; hits give high values.
The nature of test [4]: viability of HCT116 without oncogenic beta-catenin – human colon tumor cells, pilot screen (AID 823;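 active = cell viability at or below a set limit in both duplicate runs, the limit being the all-compound median minus 4 SD, cut at about 23% in these data, passing the limit was not always enough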;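 also: 0% = wells killed by 20 µM Hyamine and 100% = untreated DMSO cell wells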). The note with it: HCT116 beta-catenin knockout viability, CellTiter-Glo, 60 h; at 10 µM; hits give low values. A general note: ATP-based viability assays read luminescence as a measure of living cells.
Test [5] can be described thus: viability of PTEN-null HCT116 cells – cell-based, HCT116 clonal line, CellTiter-Glo, pilot screen (AID 824;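 active = viability at or below 27.92% in each of two runs, the all-compound median minus 4 SD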;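 also: 0% = 20 µM Hyamine control and 100% = vehicle cell control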). To be noted: HCT116 PTEN-deleted viability, 60 h, at 10 µM, hits give low values.
A short description of test [6]: RAM signaling pathway blockade in yeast – S. cerevisiae, Pdr1DBD-CYC8 efflux-inhibited sensitized strain, primary screen (AID 1298;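 active = RAM network inhibition above 8.4% in each of two replicates, 3 SD over the compound average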;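 also: 0% = DMSO untreated cells without growth and 100% = 10 µM 1-NA-PP1 full growth; higher means more yeast growth rescued from 5-FOA killing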). The note with it: S. cerevisiae cbk1-as DSE1-URA3 strain, 5-FOA growth OD615, 2 d; at 50 µM; hits give high values.

Values without a mark were called inactive. Results filed as inconclusive are left out. Active and inactive are the calls of the source.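 The calls were made as follows, unless noted: active = viability increase at or above a cutoff of the median across tested compounds plus 3 SD (cut at about 8.5% in these data, passing the limit was not always enough); inconclusive = some gains above the cutoff, reason not given; inactive = the rest.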

Take `Cc1cc(Nc2ccc(C)c(Br)c2)n2nc(C)nc2n1`: the growth inhibition in test [1] was -12.9%; in test [2], 10.4%. In addition, the viability increase in test [3] is -5%. Besides, the viability (as a rule, a read-out of living cells in per cent, often relative to untreated cells) in test [4] was 92.1%; in test [5] it was 92.8%. The RAM network inhibition in test [6] was 3.87%.
Take `OC(COCC1COc2ccccc2O1)CN1CCc2ccccc2C1` (stereo unspecified): the growth inhibition is -28.7% in test [1] and -12.5% in test [2]. Also, the viability increase in test [3] was -2.72%. In addition, the viability in test [4] is 86.4%; in test [5] it was 90.8%. For the same molecule, the RAM network inhibition in test [6] is 1.37%.
In the case of `COc1cc(C(=O)NCCc2cn3ccc(C)cc3n2)cc(OC)c1OC`, the growth inhibition in test [1] was -4.97%; in test [2], 4.06%. In addition, in test [3], the viability increase was -4.28%. Besides, the viability is 96.5% in test [4] and 95.9% in test [5]. Also, the RAM network inhibition in test [6] was 2.94%.
In the case of `O=C1CCC(C(=O)NC2(C(=O)NC3CCCCC3)CCCCC2)N1` (stereo unspecified), the values for the growth inhibition in test [1] and in test [2] were -0.36% and -2.28%, respectively. Moreover, the viability increase in test [3] is 0.85%. The viability in test [4] was 99.6%; in test [5], 104%. Further, the RAM network inhibition in test [6] is 1%.
For `COc1ccc(-c2cn3c(C)c(C(=O)N4CCN(c5ccc(F)cc5)CC4)sc3n2)cc1`, the values for the growth inhibition in test [1] and in test [2] were -0.17% and -2.07%, respectively. The viability increase in test [3] was 0.81%. Moreover, the viability in test [4] was 101%; in test [5], 103%. In addition, in test [6], the RAM network inhibition was 5.28%.
`COc1ccccc1-c1cc(C(F)(F)F)nc(N2CCOCC2)n1`: the growth inhibition in test [1] was -8.95%; in test [2], -13.9%. Besides, the viability increase in test [3] is -0.29%. Besides, the viability in test [4] was 78.8%; in test [5] it was 82.5%. Also, the RAM network inhibition in test [6] is 7.23%.
For `C=CCOC(=O)c1sc(NC(=O)c2ccco2)nc1C`, the values for the growth inhibition in test [1] and in test [2] were -13.2% and -5.04%, respectively. Further, the viability increase in test [3] is -1.25%. In addition, the viability in test [4] is 94%; in test [5] it was 84.6%. Also, the RAM network inhibition in test [6] was 1.63%.
Regarding `CCOc1ccc(C2Oc3nc(SC)nnc3-c3ccccc3N2C(C)=O)cc1OC` (stereo unspecified), the growth inhibition was 6.18% in test [1] and 4.39% in test [2]. Moreover, the viability increase in test [3] was -2.28%. The viability in test [4] was 109%; in test [5] it was 99.8%. In addition, the RAM network inhibition in test [6] is 4.23%.
With `CCOC(=O)Nc1ccc(S(=O)(=O)Nn2cnnc2)cc1`, the growth inhibition in test [1] was -14.5%; in test [2], 1.07%. Besides, the viability increase in test [3] is 0%. Moreover, the viability in test [4] is 89%; in test [5], 108%. The RAM network inhibition in test [6] was 3.94%.
With `COc1ccc(CCc2nc(-c3ccc(-n4cccc4)cc3)no2)cc1`, the values for the growth inhibition in test [1] and in test [2] were -20.1% and -25.5%, respectively. Moreover, the viability increase in test [3] was 1.78%. Further, the viability in test [4] is 93.9%; in test [5], 91.6%. Also, the RAM network inhibition in test [6] is 6.54%.
In the case of `COc1cc(OC)c(NS(=O)(=O)c2coc(C(N)=O)c2)cc1Cl`, the growth inhibition in test [1] is -4.63%; in test [2] it was -4.55%. In addition, in test [3], the viability increase is -3.53%. In addition, the viability in test [4] is 105%; in test [5], 95.8%. The RAM network inhibition in test [6] is 6.88%.
As for `CCCCn1c(CNC(C)=O)nc2ccccc21`, the values for the growth inhibition in test [1] and in test [2] were -2.36% and 0.94%, respectively. Also, in test [3], the viability increase is -1.24%. For the same molecule, the viability was 98.1% in test [4] and 100% in test [5]. Besides, the RAM network inhibition in test [6] was 1.93%.
In the case of `CCCCOc1ccc(S(=O)(=O)Nc2cc(OC)ccc2OC)cc1`, the growth inhibition in test [1] was -1.52%; in test [2], -16.5%. Also, the viability increase in test [3] is 0.92%. Besides, the viability in test [4] was 54.8%; in test [5] it was 71.3%. In addition, the RAM network inhibition in test [6] was 7.83%.
For `CCn1c(=O)c2cc(C(=O)Nc3cc(C)on3)sc2c2ccccc21`, the figures for the growth inhibition in test [1] and in test [2] were -16.6% and -25.2%, respectively. Further, in test [3], the viability increase is -6.36%. Further, the viability in test [4] is 92.1%; in test [5], 71.5%. In test [6], the RAM network inhibition was 4.19%.
As for `CCOc1ccc(N(CC(=O)Nc2cccc(Cl)c2)S(=O)(=O)c2c(C)noc2C)cc1`, the figures for the growth inhibition in test [1] and in test [2] were -14.8% and -4.69%, respectively. The viability increase in test [3] is -7.01%. Besides, the viability was 39.2% in test [4] and 45.7% in test [5]. Further, in test [6], the RAM network inhibition was 12.6%.
Turning to `CCOc1ccc(-n2nnc3c(=O)n(CC(=O)N4CCCc5ccccc54)cnc32)cc1`, the growth inhibition in test [1] was -3.47%; in test [2], -10.2%. In addition, the viability increase in test [3] was -0.3%. Also, the viability in test [4] was 85.3%; in test [5] it was 84%. Besides, the RAM network inhibition in test [6] is 2.69%.
On to `CCCSc1nc2c(cnn2-c2ccccc2)c(=O)[nH]1`, for which the values for the growth inhibition in test [1] and in test [2] were -12.6% and -17.8%, respectively. Moreover, the viability increase in test [3] was -0.89%. The viability was 105% in test [4] and 95.7% in test [5]. In addition, in test [6], the RAM network inhibition was -0.83%.
Take `Cc1cc(=S)cc(C)n1CCCn1ccnc1`: the growth inhibition was -1.13% in test [1] and -26.5% in test [2]. In test [3], the viability increase was -0.81%. The viability was 103% in test [4] and 99.7% in test [5]. The RAM network inhibition in test [6] is 3.26%.
In the case of `c1ccc(-c2nc(CSc3nnnn3-c3ccccc3)cs2)cc1`, the growth inhibition in test [1] was -8.04%; in test [2] it was -0.095%. Further, the viability increase in test [3] was -2.18%. In addition, the values for the viability in test [4] and in test [5] were 99.5% and 93.4%, respectively. In test [6], the RAM network inhibition is 7.98%.
In the case of `CCCOCCOC(=O)c1[nH]c2c(c1C)C(=O)CC(c1cc(OC)ccc1OC)C2` (stereo unspecified), the growth inhibition in test [1] was -12.2%; in test [2], -4.79%. Further, the viability increase in test [3] was -4.21%. Further, the viability was 17.3% (active) in test [4] and 20.6% (active) in test [5]. In addition, in test [6], the RAM network inhibition is 8.16%.
Regarding `CCOC(=O)C1CCN(C(C(=O)NC2CCCCC2)c2ccc(OC)cc2)CC1` (stereo unspecified), the growth inhibition in test [1] was -4.53%; in test [2], -11.7%. In test [3], the viability increase is -1.91%. The viability in test [4] was 93.2%; in test [5], 88.6%. Further, the RAM network inhibition in test [6] is 3.74%.

The values above are taken from PubChem BioAssay.
